# Inconclusive results are not listed. A call without a number means that no potency is given here. Calls of active or inactive are those of the source. The call rests on the fitted dose curve; in most records, active means well fitted cell-killing curve with a large enough effect; inconclusive means small, poorly fitted or top-dose-only effect, or another doubt; inactive means flat fitted curve, though single readings scatter.
# Experiment: Vero cells viability counterscreen for qRT-PCR qHTS assay of selected Zika virus inhibitors
# Conditions: CellTiter-Glo ATP luminescence, 24 h; series mostly up to 41.8 µM
# From the text: Assay Submitters (PI): Avindra Nath, Ph.D., National Institute of Neurological Disorders and Stroke (NINDS), Bethesda, MD Radhakrishnan Padmanabhan, Ph.D., Georgetown University (GU), Washington D.C. Zika Virus causes congenital defects, including microcephaly and is associated with Guillain-Barre syndrome, eningoencephalitis and myelitis in infected adult. […] Using a target-based approach, we hope to establish a screening paradigm to uncover novel, cell-active NS2B-NS3 protease (Zika Virus) specific inhibitors from NCATS' collection of small molecules using qHTS. […] Four assay panel was created to identify potential Zika Virus inhibitors. Namely, (1) GU unlinked NS2B-NS3 AMC tagged protease qHTS, (2) GU unlinked NS2B-NS3 Rhodamine tagged protease qHTS, (3) NINDS linked NS2B-NS3 AMC tagged protease qHTS, (4) NINDS linked NS2B-NS3 Rhodamine tagged protease qHTS. Inhibitors of the Zika virus primary screens are confirmed using qRT-PCR secondary assays, mCherry orthogonal assay, and Vero cells viability counterscreen. Cytotoxic compounds identified in the Vero cell viability counterscreen were excluded from the list of potential Zika virus inhibitors. Early Translation Branch (ETB) National Center for Advancing Translational Sciences (NCATS), Rockville, MD National Institute of Health (NIH), Bethesda, Maryland
# Vero Cell Viability Assay: Vero cell cytotoxicity was determined using a luminescent readout with CellTiter Glo reagent (Promega, Madison, WI), which is based on measuring the ATP content within cells. Briefly, 4 uL of Vero cells at 2.5 x 10^5 cells/mL in DMEM containing 4% FBS were dispensed into 1536-well solid bottom tissue treated white plate using a Multidrop Combi dispenser (Thermo Scientific). Plates were incubated at 37 degrees C, 95% humidity, and 5% CO2 overnight to allow for cell attachment. Compounds were dissolved in DMSO at different concentrations and transferred via pintool (Wako Automation), for a final concentration of 57 uM - 0.029 uM. Plates were again incubated for 24 hours, followed by a 2 uL addition of CellTiter Glo. Finally, plates were incubated for 30 minutes at 37 degrees C and 5% CO2 before being read on a ViewLux (Perkin Elmer) for luminescence.
Structure (SMILES),Potency,"activity change, negative = cytotoxicity"
CCOc1ccc(-c2cc(NC(=O)c3c(F)cccc3F)c(C(=O)O)s2)cc1,inactive,
Cc1ccc2c(=O)c3ccccc3n(CCCN)c2c1C,inactive,
CN(CC(=O)N(Cc1ccc(C2CCCCC2)cc1)c1ccc(C(=O)O)cc1)S(=O)(=O)c1c(F)c(F)c(F)c(F)c1F,7.94 µM (active),
CN(C)[C@@H]1C(=O)C(C(N)=O)=C(O)[C@@]2(O)C(=O)C3=C(O)c4c(O)cccc4C[C@H]3C[C@@H]12,inactive,
CC(C)c1cccc2c(-c3ccccc3)cc(-c3ccc(-c4ccc(C(=O)O)cc4)[nH]3)nc12,25.1 µM (active),
O=C(O)CC1CCC(c2ccc(-c3ccc(Nc4ccc(C(F)(F)F)nc4)cn3)cc2)CC1 (stereo not given),inactive,
Cc1ccc2[nH]c(=O)c(C3=NN(C(=O)CCC(=O)O)C(c4ccc(Br)cc4)C3)c(-c3ccccc3)c2c1 (stereo not given),inactive,
CN(Cc1ccc(C(=O)O)cc1)c1ccc(OCc2c(-c3c(Cl)cccc3Cl)noc2C2CC2)nc1C(F)(F)F,inactive,
Oc1cc2ccccc2c2ccccc12,11.2 µM (active),
CC1(C)CC[C@]2(C(=O)O)CC[C@]3(C)C(=CCC4[C@@]5(C)C[C@@H](O)[C@H](O)C(C)(C)C5CC[C@]43C)C2C1 (stereo not given in full),inactive,
CCc1oc2ccccc2c1C(=O)c1cc(Br)c(O)c(Br)c1,inactive,
Cc1ccc2nc(NS(=O)(=O)c3ccc(Cl)cc3)c(Nc3ccc(C(=O)O)cc3)nc2c1,inactive,
O=C(Nc1ccc([N+](=O)[O-])cc1Cl)c1cc(Cl)ccc1O,inactive,
COc1cc(/C=C/c2ccccc2)c(C(=O)O)c(O)c1CC=C(C)C,inactive,
COc1cc(C)c(C(=O)OC2C(C)OC(OC3CCC(C)C4C3C=C(C)C3/C(C)=C\CC/C(C)=C/C5(C)C=C(C(=O)O)C(C)CC56OC(=O)/C(=C(\O)C34C)C6=O)C(O)C2O)c(OC)c1 (stereo not given),,3.72% [at 10.4 µM] (inactive)
CO[C@H]1C[C@@H](O[C@@H]2/C(C)=C/C[C@@H]3C[C@@H](C[C@]4(CC[C@H](C)[C@@H](C5CCCCC5)O4)O3)OC(=O)[C@@H]3C=C(C)/C(=N/O)[C@H]4OC/C(=C\C=C\[C@@H]2C)[C@]43O)O[C@@H](C)[C@H]1O,25.1 µM (active),
O=C(Nc1cc(C(F)(F)F)cc(C(F)(F)F)c1)c1cc(Cl)ccc1O,inactive,
CCCCCc1ccc(/C=C/C(=O)Nc2cc(Cl)ccc2C(=O)O)cc1,inactive,
CC1(C)CCC(C)(C)c2cc3c(cc21)Sc1ccccc1N=C3c1ccc(C(=O)O)cc1,inactive,
Oc1c(Cl)cc(Cl)c(Cl)c1Cc1c(O)c(Cl)cc(Cl)c1Cl,35.5 µM (active),

Structure (SMILES),Potency,"activity change, negative = cytotoxicity"
CCOC(=O)c1ccc(N2C(=O)c3n[nH]c(-c4cccs4)c3C2c2ccc(C(C)(C)C)cc2)cc1 (stereo not given),inactive,
CC(C)c1ccc2c(c1)c(SC(C)(C)C)c(CC(C)(C)C(=O)O)n2Cc1ccc(Cl)cc1,15.8 µM (active),
O=C1NC(=O)/C(=C/c2cccc(C(F)(F)F)c2)S1,inactive,
O=C(O)Cn1nnc(-c2cc(N3CCC(Oc4cc(F)ccc4Br)CC3)no2)n1,inactive,
CCOC(=O)c1ccc(N2C(=O)c3n[nH]c(-c4cccs4)c3C2c2ccc(Cl)cc2Cl)cc1 (stereo not given),25.1 µM (active),
CC(C)(O)c1ccccc1CC[C@@H](SCC1(CC(=O)O)CC1)c1cccc(/C=C/c2ccc3ccc(Cl)cc3n2)c1,inactive,
CC(C)(C)Sc1c(CC(C)(C)C(=O)O)n(Cc2ccc(Cl)cc2)c2ccc(OCc3ccc4ccccc4n3)cc12,inactive,
N#CC(c1ccnc(OCc2ccc(CN3CCOCC3)cc2)n1)c1nc2ccccc2s1 (stereo not given),inactive,
CCCCCCCOc1cc2c(cc1/C(C)=C/c1ccc(C(=O)O)cc1)C(C)(C)CCS2(=O)=O,inactive,
O=C(O)c1ccc2c(ccc3nn(-c4ccc(/C=C/c5ccc(-n6nc7ccc8cc(C(=O)O)ccc8c7n6)cc5[S+](=O)([O-])[O-])c([S+](=O)([O-])[O-])c4)nc32)c1,inactive,
O=C(O)Cc1cccc(OCCCN(Cc2cccc(C(F)(F)F)c2Cl)CC(c2ccccc2)c2ccccc2)c1,inactive,
CC(=O)O[C@@H]1C[C@]2(C)[C@@]3(CCC4[C@@]5(C)CC[C@H](O[C@@H]6O[C@H](C(=O)O)[C@@H](O)[C@H](O[C@@H]7O[C@H](CO)[C@H](O)[C@H](O)[C@H]7O[C@@H]7O[C@@H](C)[C@H](O)[C@@H](O)[C@H]7O[C@@H]7OC[C@](O)(CO)[C@H]7O)[C@H]6O[C@@H]6O[C@H](CO)[C@H](O)[C@H](O)[C@H]6O)C(C)(C)C5CC[C@]42C)O[C@@H](O)[C@]12C3CC(C)(C)[C@@H](OC(=O)/C=C/c1ccc(O)c(O)c1)[C@@H]2OC(=O)/C=C/c1ccccc1 (stereo not given in full),,2.61% [at 7.93 µM] (inactive)
O=C(O)c1ccc(-n2nc(-c3ccccc3O)nc2-c2ccccc2O)cc1,inactive,
CC(C)=CCc1c2c(c3occ(-c4ccc(O)c(O)c4)c(=O)c3c1O)C=CC(C)(C)O2,8.91 µM (active),
Oc1cccc(-c2c3nc(c(-c4cccc(O)c4)c4ccc([nH]4)c(-c4cccc(O)c4)c4nc(c(-c5cccc(O)c5)c5ccc2[nH]5)CC4)C=C3)c1,inactive,
COc1ccccc1-c1cccc(-c2c(O)c3cc(C#N)c(Cl)cc3[nH]c2=O)c1,inactive,
N#CC1C(=O)Nc2scc(-c3ccc(-c4ccccc4O)cc3)c2C1=O (stereo not given),inactive,
Cc1cccc(C)c1NS(=O)(=O)c1ccc(NS(=O)(=O)c2ccc3c(c2)OCCO3)cc1,inactive,
C/C(=C\c1ccc(C(=O)O)cc1)c1ccc2c(c1)C(C)(C)CCC2(C)C,inactive,
COc1ccc(NS(=O)(=O)c2ccc(NS(=O)(=O)c3ccc4c(c3)OCCO4)cc2)cc1,inactive,
